# Source: PubChem BioAssay
# BoNT-F LC inh: BoNT F light chain protease inhibition. AID 588497. Multiplex microsphere protease cleavage assay, flow cytometry. actives 0.22% (n = 360,000). inhibition, % at 10 µM; in the data active means inhibition above about 35%, passing the limit was not always enough; inconclusive means no clear call, values can overlap the other calls; further: plate controls were buffer without enzyme for full effect and enzyme alone for no effect
# Autofluor counter: counter-screen for toxin protease inhibitors: compound fluorescence; compound autofluorescence counterscreen, microsphere flow cytometry; stronger effect = higher value; fluorescence intensity (concentration not given with the values); actives 3.1% (n = 360,000); in the data active means fluorescence intensity above about 16000; inconclusive means no clear call, values can overlap the other calls
# DUSP3 inh: inhibitors of human VHR1 phosphatase (DUSP3) | AID 1654 | recombinant VHR phosphatase, pNPP absorbance | inhibition, % at 13.3 µM | P51452 | actives 0.52% (n = 290,000); in the data active means inhibition above about 50%
# Target sequence (P51452 whole entry, looked up): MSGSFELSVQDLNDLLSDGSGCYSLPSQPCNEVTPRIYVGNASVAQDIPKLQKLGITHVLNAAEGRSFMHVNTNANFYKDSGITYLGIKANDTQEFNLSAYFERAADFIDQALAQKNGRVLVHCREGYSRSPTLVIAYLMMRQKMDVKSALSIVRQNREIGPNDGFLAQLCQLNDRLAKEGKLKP
# Anthrax LF prot: anthrax lethal factor protease inhibition; P15917; multiplex microsphere protease cleavage assay, LF; inhibition, % at 10 µM; actives 0.12% (n = 360,000); AID 588501; further: plate controls were buffer without enzyme for full effect and enzyme alone for no effect
# BoNT-A LC inh2: BoNT A light chain protease inhibition. AID 588499. inhibition, % at 10 µM. actives 0.17% (n = 360,000). multiplex microsphere protease substrate cleavage, flow cytometry; further: plate controls were buffer without enzyme for full effect and enzyme alone for no effect
# MazEF act: increases E. coli MazEF RNase cleavage of RNA; P0AE70; FAM/BHQ RNA-DNA oligo cleavage fluorescence, 5 h; activation, % at 20 µM; actives 0.32% (n = 350,000); AID 504720; in the data active means activation above about 50%
# Target sequence (P0AE70 whole entry, looked up): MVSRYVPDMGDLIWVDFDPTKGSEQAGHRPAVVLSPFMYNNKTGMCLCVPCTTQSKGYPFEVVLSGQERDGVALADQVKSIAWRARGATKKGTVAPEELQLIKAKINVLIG
# Active calls of the source: *; ? = inconclusive; . = not tested or not shown. In the library only some 4% were active in any assay of this set; here they are far more common. Unless noted, no stated cut-off is given here; in the data, active means inhibition above about 30%; inconclusive means no clear call, values can overlap the other calls; inactive means below that.
SMILES,BoNT-F LC inh,Autofluor counter,DUSP3 inh,Anthrax LF prot,BoNT-A LC inh2,MazEF act
Nc1cccc(Oc2ccc([N+](=O)[O-])cc2)c1,0,4464,25,-7,0,8
CC(C)(C)NC(=O)C1CC(=O)OC1(C)C (stereo not given),-5,21395*,-1,0,-4,3
C[n+]1c(/C=C/c2ccc(O)cc2)ccc2ccccc21,-85,3189,6,-15,1,-32
CCC(C)(C)n1nnnc1C(c1cc2ccc(OC)cc2[nH]c1=O)N1CCN(C2CCCCC2)CC1 (stereo not given),-5,21897*,1,3,?,-6
CCCCN(CC)CCNC(=O)c1ccc2c(Cl)c3c(nc2c1)CCC3,-2,3763,57*,1,0,14
CCOC(=O)C1CCN(Cc2ccc(F)cc2)CC1,1,16511*,18,-1,0,-5
O=c1nc2ccccc2c(NS(=O)(=O)c2ccccc2)n1-c1ccccc1,-3,5085,14,3,0,-11
CCOc1nc(-c2ccc(OC)cc2)ccc1-c1noc(C)n1,-4,21728*,-24,-2,?,-4
O=C(COc1ccc(Cl)cc1)NCCS(=O)(=O)N1CCN(c2ccccc2F)CC1,-5,6454,-21,0,1,-1
C=CCn1c(SCc2cccc(OC)c2)nnc1-c1ccncc1,?,3306,-4,12,-4,7
O=C1N(Cc2cccc(Cl)c2)C[C@@H]2C[C@@H](c3cccc4ncccc34)N3CCC[C@@]123,-6,4913,21,-2,-1,-2
O=C(Nc1cccc(S(=O)(=O)N2CCOCC2)c1)[C@@H]1CCCN1S(=O)(=O)c1ccc(Cl)cc1,-6,2417,2,-3,0,-4
Cc1cccc(C(=O)Nc2ccc(Cl)cc2C(=O)c2ccccc2)c1,-2,20672*,-1,-5,?,-4
COC(=O)c1cccc(NC(=O)CSc2nc(=O)cc(N)n2-c2ccccc2)c1,0,16937*,40,-3,-1,4
COc1ccc(OC)c(CCNC(=O)C(C)n2nc(C)c3c(C)n(-c4ccc(C)cc4)nc3c2=O)c1 (stereo not given),-3,4737,56*,-2,-1,11
COc1cccc(C(=O)Nn2cnnc2)c1,-7,4632,15,-2,0,-1
CN(C)S(=O)(=O)c1ccc(/C(O)=C2/C(=O)C(=O)N(Cc3cccnc3)C2c2ccncc2)cc1 (stereo not given),-7,17829*,-1,-3,-3,3
O=C(NCc1cccnc1)C(=O)Nc1nc2ccccc2s1,-1,2461,29,0,-1,7
O=C(NCC1CCCO1)c1cccc(C(=O)NCC2CCCO2)c1 (stereo not given),?,3758,-3,-19,1,6
CCOC(=O)Cn1c(=O)oc2cc(S(=O)(=O)NC3CCCCC3)ccc21,-8,6273,25,-4,0,4
CCOCCCNC(=O)C(c1ccc(Cl)cc1)N(Cc1cccs1)C(=O)c1ccccn1 (stereo not given),0,3110,-6,-1,0,8
CSc1ccccc1NC(=O)Nc1cccc(Cl)c1Cl,0,20444*,-2,1,0,-3
Cc1ccnc(NS(=O)(=O)c2ccc(NC(=O)Cc3cccs3)cc2)n1,-2,21122*,13,-1,?,-9
Cc1ccc(-n2nc3c(=O)n(CC(=O)NCc4ccc(C)o4)nc(C)c3c2C)cc1,5,4943,53*,-3,4,6
O=C(NCc1cccs1)C1CCCN1C(=O)Nc1cccc(F)c1 (stereo not given),-7,4384,-14,1,-1,-1
SMILES,BoNT-F LC inh,Autofluor counter,DUSP3 inh,Anthrax LF prot,BoNT-A LC inh2,MazEF act
CC(C)(C)CC(=O)NC(=S)Nc1ccccc1C(F)(F)F,-3,24827*,32,-1,-3,-6
CC(=O)Nc1ccc(Oc2nc(C(F)(F)F)nc3ccccc23)cc1,-1,2855,19,-3,-1,2
Oc1ccc(C[C@H]2CNC(=S)N2CCc2cc(C(F)(F)F)cc(C(F)(F)F)c2)cc1,3,3941,-4,-3,-1,7
COc1ccccc1CNC(=O)C1CCCN(S(=O)(=O)c2ccc3c(c2)CC(C)N3C(C)=O)C1 (stereo not given),.,.,8,.,.,-35
O=C(CN1C(=O)CSc2ccccc21)Nc1ccccc1C(=O)N1CCOCC1,2,22009*,4,-1,3,8
CCOc1ncccc1C(=O)OCC(=O)Nc1ncc(C(F)(F)F)cc1Cl,9,5009,-2,2,0,12
CCC(=O)Nc1ccc(N2CCN(Cc3ccccc3)CC2)cc1,.,.,14,.,.,-6
CC(C(=O)NC(=O)NC1CCCCC1)N1CCN(C(c2ccccc2)c2ccccc2)CC1 (stereo not given),-7,16823*,-10,-7,-2,0
Cc1ccc(P(=O)(CSC(=N)N)c2ccc(C)cc2)cc1,-7,2371,-12,-3,0,3
Cn1cccc1CC(=O)NNC(=O)Nc1ccccc1F,-10,3481,.,1,0,-12
FC(F)(F)c1cc(Oc2ccccc2Cl)nc(-c2ccccn2)n1,0,21573*,40,-1,2,9
Cc1ccc(NC(=O)CN2C(=O)S/C(=C/c3ccc(-c4cc(C(=O)O)ccc4C)o3)C2=O)cc1C,-1,16807*,29,-4,0,75*
CC1Cc2[nH]c(=S)[nH]c(=O)c2C(C(C)C)O1 (stereo not given),5,4028,.,11,0,.
Cc1onc(-c2ccccc2Cl)c1C(=O)N1CCN(c2cccc(Cl)c2)CC1,-9,5142,34,2,0,3
COc1ccc(S(=O)(=O)NCCCCCC(=O)NCCCN2CCOCC2)cc1,2,20933*,-8,-2,3,-7
Cc1ccc(C(=O)NCC(=O)NCc2ccccc2F)s1,.,.,.,.,.,1
NC(=O)COC(=O)CCCc1nc2ccccc2s1,1,21657*,6,-2,2,1
CCCn1c(C(C)NC(=O)c2ccccc2)nc2ccccc21 (stereo not given),8,9572,22,-9,-1,1
CCCNC(=O)N(C)C[C@@H]1Oc2ncc(Br)cc2C(=O)N([C@H](C)CO)C[C@@H]1C,3,3545,.,-2,0,7
CC1CCC(NC(=O)C2c3ccccc3C(=O)N2CCCN2CCOCC2)CC1 (stereo not given),-3,24072*,26,-2,?,6
Cc1nn(-c2cccc(Cl)c2)c(Cl)c1/C=N/NC(=O)c1cccs1,-7,2521,54*,-1,0,21
COc1ccccc1/C=C(/CC(=O)NCc1ccc(F)cc1)c1nc2ccccc2s1,-8,2203,2,-2,1,-1
CC(=O)OCc1c(C(F)(F)F)nn(C)c1Sc1ccccc1,1,19824*,20,-2,1,-1
Cc1ccccc1CN1CCNC1=O,-2,19805*,-2,-9,2,9
O=C(Nc1ccc(N2CCN(C(=O)c3ccccc3)CC2)cc1)c1cccs1,5,3689,17,-2,2,7
O=C(Nc1ccc(N2CCN(Cc3ccccc3)CC2)cc1)c1ncn[nH]1,-13,23010*,18,-5,0,-4
COc1cc2oc(=O)c3c(c2cc1OCC(=O)c1c(C)n(C)c2ccccc12)CCCC3,-1,2240,-10,0,0,-30
O=C(Nc1c(-c2ccccc2)nc2ccccn12)c1ccco1,0,22214*,1,1,?,3
